Source: patent publication US20240200044, “EVOLUTION OF TALENS” (President and Fellows of Harvard College, published 2024)

Target: CBX8-directed TALE-omega K59E (synthetic construct, UniProt Q56830 SEQ:41-724, K59E)
Assay: one_hybrid; versus canonical CBX8 TALE
Conditions: tags: N-terminal FLAG-NLS, C-terminal RNAP omega; dsDNA, one strand shown

Question: Which binding signal does the source give for TTCAGGAGGGCTTCGGC here?
Answer: 2 fold decrease
